Several values for one entry are separate records, joined by “and”; a condition that tells them apart may be missing. Identical values can stand only once. About 83,000 compounds went through this panel and 20% of them were active in at least one assay; those are over-represented in the sample as a whole.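 For each line, cells grew in 96-well plates with the test compound present at a single concentration for 48 hours.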 Activity calls are given as the source filed them. Rule for the calls: active = growth percent below 10; inactive = the rest.
Columns and labels:
Assay in all cases: NCI-60 one-dose screen, 48 h (100 = growth as untreated, 0 = no growth, -100 = all killed)
[1] = system: HCT-15 colon; conditions: 10 µM unless noted
[2] = system: HT29 colon; conditions: 10 µM unless noted
[3] = system: SNB-75 CNS; conditions: 10 µM unless noted
[4] = system: SNB-19 CNS; conditions: 10 µM unless noted
[5] = system: U251 CNS; conditions: 10 µM unless noted
[6] = system: PC-3 prostate; conditions: 10 µM unless noted
[7] = system: SK-MEL-5 melanoma; conditions: 10 µM unless noted
[8] = system: UACC-62 melanoma
[9] = system: LOX IMVI melanoma; conditions: 10 µM
[10] = system: SK-MEL-28 melanoma; conditions: 10 µM unless noted
[11] = system: SK-MEL-2 melanoma; conditions: 10 µM unless noted
[12] = system: EKVX NSCLC; conditions: 10 µM unless noted
[13] = system: SN12C renal; conditions: 10 µM unless noted
[14] = system: UO-31 renal; conditions: 10 µM unless noted
[15] = system: TK-10 renal
[16] = system: CAKI-1 renal; conditions: 10 µM unless noted
[17] = system: A498 renal; conditions: 10 µM unless noted
[18] = system: MOLT-4 leukemia; conditions: 10 µM unless noted
[19] = system: ACHN renal; conditions: 10 µM unless noted
[20] = system: CCRF-CEM leukemia; conditions: 10 µM unless noted

Measured: growth

OC(c1cc2ccc(C(F)(F)F)cc2c2cc(C(F)(F)F)ccc12)C1CCCCN1 (stereo unspecified)
active: [1] -90.4% | [2] -100% | [3] -94.4% | [4] -80.6% | [5] -100% | [6] -95.2% | [7] -95.4% | [8]; 10 µM unless noted -96.5% | [9] -100% | [10] -99.3% | [11] -83.1% | [12] -96.7% | [13] -90.8% | [14] -95.8% | [15]; 10 µM unless noted -89.5% | [16] -93.8% | [17] -65.6% | [18] -73.4%

CC(C)=C1C=C2CC[C@@H]3[C@](C)(CCC[C@@]3(C)C(=O)O)[C@H]2CC1
inactive: [1] 98% | [2] 108% | [3] 93.4% | [4] 98.1% | [5] 96.2% | [6] 97.3% | [7] 96.8% | [8]; 10 µM unless noted 102% | [9] 85.5% | [10] 107% | [11] 109% | [12] 93.4% | [13] 106% | [14] 88.9% | [15]; 10 µM unless noted 93.2% | [19] 104% | [16] 99.6% | [17] 109% | [20] 106% | [18] 96.6%

O=C1C=CC(=O)N1c1ccc(O)cc1
inactive: [1] 102% | [2] 112% | [3] 98.1% | [4] 103% | [5] 99.9% | [6] 98.3% | [7] 102% | [8]; 10 µM unless noted 95.4% | [9] 99.8% | [10] 107% | [11] 107% | [12] 109% | [13] 104% | [14] 98.5% | [15]; 10 µM unless noted 103% | [16] 107% | [17] 104% | [20] 81% | [18] 104%

O=C(NNc1ccccc1)OCc1ccccc1
inactive: [1] 73% | [2] 97.7% | [3] 114% | [4] 97.5% | [5] 80.4% | [6] 54.1% | [7] 101% | [8]; 10 µM unless noted 28.1% | [9] 20.8% | [10] 105% | [11] 86.1% | [12] 91% | [13] 84.9% | [14] 56.8% | [15]; 10 µM unless noted 90% | [16] 28.3% | [17] 86.1% | [20] 22% | [18] 26.9%

N#CC(I)CS(=O)(=O)c1ccccc1 (stereo unspecified)
active: [20] 3.27%
inactive: [1] 64.2% | [2] 50.9% | [3] 95.5% | [4] 94.8% | [5] 91.2% | [6] 90.8% | [7] 97.5% | [8]; 10 µM unless noted 84.4% | [9] 70.8% | [10] 97% | [11] 91.6% | [12] 103% | [13] 93.4% | [14] 77.2% | [15]; 10 µM unless noted 89.7% | [19] 36.7% | [16] 55.4% | [17] 121% | [18] 88.9%

NNc1ccc(Cl)cc1Cl
inactive: [1] 79.8% | [2] 94.2% | [3] 80.7% | [4] 92.5% | [5] 76.4% | [6] 60.4% | [7] 86.1% | [8]; 10 µM unless noted 37.2% | [9] 67.5% | [10] 120% | [11] 92.4% | [12] 81.1% | [14] 29.2% | [15]; 10 µM unless noted 94.3% | [19] 54.7% | [16] 58.8% | [17] 97.2% | [20] 27.7% | [18] 52.7%

CC(C)=CCCC(C)C1=C(O)C(=O)C(C)=CC1=O (stereo unspecified)
active: [1] 1.72% | [8]; 100 µM -98.4% and -93.3% | [14] -98.3% | [15]; 10 µM 5.08% | [15]; 100 µM -99.3% and -84.7% | [19] -39% | [20] -29.2% | [18] -30.1%
inactive: [2] 83.6% | [3] 113% | [4] 98.7% | [5] 81.3% | [6] 90.8% | [7] 88.7% | [8]; 10 µM 103% | [9] 59.1% | [11] 92.9% | [12] 122% | [13] 106% | [16] 88.4% | [17] 92.9%

CC(CSc1n[nH]c(=S)s1)c1ccccc1 (stereo unspecified)
inactive: [1] 110% | [2] 126% | [3] 85.1% | [4] 102% | [5] 107% | [6] 102% | [7] 103% | [8]; 10 µM unless noted 108% | [9] 97.6% | [10] 116% | [11] 130% | [12] 107% | [14] 77.4% | [15]; 10 µM unless noted 116% | [19] 116% | [16] 98.5% | [17] 108% | [18] 91.2%

O=C1c2ccccc2C(=O)c2c(O)c(Cl)cc(O)c21
inactive: [1] 81.9% | [2] 39% | [3] 96% | [4] 93.1% | [5] 38% | [6] 77% | [7] 108% | [8]; 10 µM unless noted 81.3% | [9] 50.9% | [10] 103% | [11] 124% | [12] 98.3% | [13] 96.5% | [14] 79.8% | [15]; 10 µM unless noted 89.4% | [19] 92.1% | [16] 95.1% | [17] 91% | [20] 64.3% | [18] 75.9%

Cc1ccccc1NC(=O)Cc1csc2[n+]1C(=O)/C(=C/c1ccc([N+](=O)[O-])cc1)S2
inactive: [1] 100% | [2] 113% | [3] 80.9% | [4] 102% | [5] 92.2% | [6] 85.9% | [7] 94.3% | [8]; 10 µM unless noted 88.2% | [9] 86.6% | [10] 95.8% | [11] 108% | [12] 92.8% | [13] 99.6% | [14] 71.8% | [15]; 10 µM unless noted 117% | [16] 93.4% | [17] 75% | [20] 99.1% | [18] 88.2%

CCOC(=O)/C(=C\c1ccc2ccccc2c1)P(=O)(OCC)OCC
active: [1] 2.93% | [2] 3.89% | [8]; 10 µM unless noted 9.26% | [9] -55.6% | [20] -36.6% | [18] -25.1%
inactive: [3] 35.2% | [4] 41.8% | [5] 38.2% | [6] 58.5% | [7] 44.4% | [10] 18.7% | [11] 54.7% | [12] 71% | [13] 17% | [14] 12.4% | [15]; 10 µM unless noted 61.4% | [19] 14% | [16] 45.5% | [17] 55.3%

CC(C)Nc1ccc(Nc2ccc(NC(C)C)cc2)cc1
inactive: [1] 92.9% | [2] 26.9% | [3] 79.7% | [4] 28.6% | [5] 16.9% | [6] 38.8% | [7] 33.2% | [8]; 10 µM unless noted 36.6% | [9] 39.9% | [10] 50.8% | [11] 69.9% | [12] 31.3% | [13] 30.7% | [14] 87% | [15]; 10 µM unless noted 62.6% | [19] 70.4% | [16] 94.4% | [17] 84.1% | [20] 58.6% | [18] 30.1%

CN1CSC(=S)N(Cc2ccccc2)C1
inactive: [1] 84.8% | [2] 24.9% | [3] 98.1% | [4] 95.5% | [5] 100% | [6] 95.4% | [7] 96.8% | [8]; 10 µM unless noted 85.8% | [9] 11.3% | [10] 120% | [11] 73.3% | [12] 118% | [13] 99.9% | [14] 69.5% | [15]; 10 µM unless noted 28.6% | [16] 80% | [17] 145% | [20] 59.3% | [18] 64.5%

Clc1ccc(-n2ncc3c(NCCCN4CCOCC4)ncnc32)cc1
inactive: [1] 96.6% | [2] 105% | [3] 89.6% | [4] 102% | [5] 93.1% | [6] 87.5% | [7] 83.5% | [8]; 10 µM unless noted 110% | [9] 88.8% | [10] 94.6% | [11] 108% | [12] 92.9% | [13] 99.1% | [14] 79.6% | [15]; 10 µM unless noted 107% | [19] 96.4% | [16] 107% | [17] 104% | [20] 94.4% | [18] 97.7%

O=S(=O)(O)c1cnccn1
inactive: [1] 103% | [2] 94.7% | [3] 92.9% | [4] 104% | [5] 102% | [6] 82.6% | [7] 104% | [8]; 10 µM unless noted 99.4% | [9] 98% | [10] 107% | [11] 102% | [12] 97.4% | [13] 103% | [14] 93.4% | [15]; 10 µM unless noted 94% | [19] 104% | [16] 92.3% | [17] 118% | [20] 112% | [18] 101%

Cc1nc(Sc2nc3ccc([N+](=O)[O-])cc3s2)sc1C
active: [1] -21.2% | [8]; 10 µM unless noted -15.4% | [9] -46.4% | [13] -29.4% | [18] -7.45%
inactive: [2] 10.2% | [3] 53.1% | [4] 35.4% | [5] 27.2% | [6] 23% | [7] 41.1% | [10] 27.8% | [11] 15.4% | [12] 88.5% | [14] 23.5% | [15]; 10 µM unless noted 19.3% | [19] 11.4% | [16] 28.5% | [17] 46.5%

From PubChem BioAssay (NCI)
